UBC13 polyUb: UBC13 polyubiquitin chain formation inhibitors, primary screen, biochemical, TR-FRET, uHTS; Ubiquitin-conjugating enzyme E2 N (Homo sapiens), P61088; inhibition, % at 20 µM; 0.47% of 330,000 active; in the data active means inhibition above about 45%, passing the limit was not always enough
MBD2 inh: inhibitors of MBD2 binding to methylated DNA, primary screen, biochemical, TR-FRET, DNA-binding domain, human | inhibition, % at 4.4 µM | Methyl-CpG-binding domain protein 2 (Homo sapiens), Q9UBB5 | MBD2 binding to methylated oligonucleotide | 0.31% of 370,000 active; in the data active means inhibition above about 13%
Neddyl block: inhibitors of cullin neddylation, primary screen, biochemical, TR-FRET, uHTS, NAE and Ubc12; calls only at 25 µM; 0.58% of 360,000 active; AID 651699, 2012; in the data active means inhibition above about 36%
Target sequence (P61081 whole entry, looked up): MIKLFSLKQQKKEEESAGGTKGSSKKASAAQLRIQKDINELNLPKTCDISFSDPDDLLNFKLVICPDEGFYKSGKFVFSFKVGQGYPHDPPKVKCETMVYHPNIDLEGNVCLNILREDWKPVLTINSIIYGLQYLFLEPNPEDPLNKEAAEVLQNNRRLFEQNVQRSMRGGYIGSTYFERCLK
Target sequence (Q13564 whole entry, looked up): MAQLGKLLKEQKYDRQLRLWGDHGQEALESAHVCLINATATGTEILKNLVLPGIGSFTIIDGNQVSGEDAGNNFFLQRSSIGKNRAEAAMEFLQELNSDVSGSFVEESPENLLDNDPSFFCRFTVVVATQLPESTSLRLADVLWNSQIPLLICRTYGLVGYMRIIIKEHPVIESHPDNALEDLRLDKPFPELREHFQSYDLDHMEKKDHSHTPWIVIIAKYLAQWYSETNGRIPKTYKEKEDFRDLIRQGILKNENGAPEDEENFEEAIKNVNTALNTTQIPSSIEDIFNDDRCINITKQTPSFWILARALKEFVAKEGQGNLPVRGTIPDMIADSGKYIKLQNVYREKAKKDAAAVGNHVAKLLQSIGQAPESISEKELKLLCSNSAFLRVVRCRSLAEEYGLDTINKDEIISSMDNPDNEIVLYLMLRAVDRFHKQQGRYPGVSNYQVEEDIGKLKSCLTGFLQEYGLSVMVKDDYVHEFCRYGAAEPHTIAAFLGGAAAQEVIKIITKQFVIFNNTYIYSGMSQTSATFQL
UHRF1 MBD2 ctr: UHRF1 methylated DNA binding inhibitors, primary screen, counter-screen for MBD2 inhibitor project, biochemical, TR-FRET, human UHRF1, single concentration | E3 ubiquitin-protein ligase UHRF1 (Homo sapiens), Q96T88 | UHRF1 binding to methylated oligo | inhibition, % at 4.4 µM | 0.75% of 370,000 active | AID 687016, 2013;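 further: UHRF1 SRA domain binding a hemimethylated CpG hairpin DNA probe; 0% = median of test compound wells and 100% = reference inhibitor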
UHRF1 DNA bind: UHRF1 methylated DNA binding inhibitors, counter-screen for MBD2 inhibitor project, biochemical, TR-FRET, human UHRF1 | shares compounds with MBD2 inh | UHRF1 binding to methylated oligonucleotide | inhibition, % at 4.4 µM | 25% of 1,000 active | AID 720530, 2013;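 further: UHRF1 SRA domain binding a labeled hemimethylated CpG hairpin DNA; 0% = vehicle only and 100% = reference inhibitor with vehicle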
MBD2 DBD conf: inhibitors of MBD2 binding to methylated DNA, confirmation, biochemical, TR-FRET, DNA-binding domain, human | inhibition, % at 4.4 µM | shares compounds with MBD2 inh | 26% of 1,000 active | TR-FRET MBD2-DBD binding to methylated oligonucleotide; in the data active means inhibition above about 14%
* hit, by the source's call; i = inactive; / = no result given; + = active, no number. An excerpt weighted towards active compounds, which were near 1.8% of everything screened. Unless noted, no stated cut-off is given here; in the data, active means inhibition above about 21%; inactive means the rest.

SMILES | UBC13 polyUb | MBD2 inh | Neddyl block | UHRF1 MBD2 ctr | UHRF1 DNA bind | MBD2 DBD conf
CCOC(=O)Nc1cc2c(c(N)n1)N=C(c1ccccc1)CN2 | / | -8.2 | i | -11.5 | / | /
N#Cc1c(SCC(=O)Nc2nccs2)sc2c(O)cc(=O)[nH]c12 | -5.3 | 35.0* | i | 77.1* | 26.7* | 15.4*
CCN(CC)C(=O)c1csc([C@@H]2O[C@H](CO)[C@H](O)[C@H](O)[C@H]2O)n1 | / | 26.2* | i | 2.3 | 3.5 | 3.1
O=C(CNc1cccc2ccccc12)N/N=C/c1ccc([N+](=O)[O-])cc1 | -9.4 | -0.6 | i | -3.7 | / | /
O=S(=O)(O)c1cc(O)c2cc(Nc3ccccc3)ccc2c1 | / | 26.3* | + | 32.5* | 31.1* | 14.1*
O=C(CCSc1nc(-c2ccco2)cc(C(F)(F)F)n1)NCc1ccccn1 | -7.3 | 24.1* | i | 0.8 | 8.9 | 0.6
COC(=O)CCC(=O)c1oc2ccc(Br)cc2c1N | 3.5 | -4.8 | i | 0.7 | / | /
CCCCNC(=O)C[C@H]1C[C@@]2(C(=O)OC)C(=C[C@H](C3CCCC3)O[C@@H]2C)N(Cc2ccc(Cl)cc2Cl)C1=O | / | -1.3 | / | 0.8 | / | /
O=C(NCC1CCN(C(=O)C(=O)c2cccs2)CC1)c1ccc2c(c1)CCO2 | / | 18.6* | / | 14.4 | 7.0 | 3.1
Cc1ccc(CNS(=O)(=O)c2ccc([N+](=O)[O-])cc2)cc1 | -6.3 | 0.2 | i | 1.4 | / | /
COCOCCn1cc(CN2CCS(=O)(=O)N(Cc3ccc(-c4ccc(F)cc4)cc3)C(CC(C)C)C2=O)nn1 (centres undefined) | / | -5.4 | i | -1.5 | / | /
COc1ccc2nc(-c3ccccc3)cc(C(=O)N3CCC3)c2c1 | 30.6 | -4.1 | / | -0.9 | / | /
O=C1CC(c2ccc(O)c(O)c2)Oc2c1ccc(O)c2O (centres undefined) | -25.7 | 34.9* | i | 64.5* | 26.7* | 9.1
Cc1oc2ccc(O)cc2c1C(=O)c1ccc(Br)cc1 | -8.8 | 16.1* | i | -1.6 | 3.2 | 3.3
CN(C)c1cccc(C(=O)NCc2ccccc2Cl)c1 | 7.2 | 6.0 | i | 0.2 | / | /
CCN1CCN(Cc2ccc(NC(=O)c3ccc(C)c(NC(=O)c4nccnc4N)c3)cc2C(F)(F)F)CC1 | 13.1 | -2.8 | i | -1.2 | / | /
COc1ccc(C(c2nnnn2C(C)(C)C)N2CCN(C)CC2)cc1OC (centres undefined) | 4.5 | 1.8 | i | -5.7 | / | /
C[C@@H]1CN([C@@H](C)CO)C(=O)CCCn2cc(nn2)CO[C@H]1CN(C)C(=O)C1CC1 | / | 13.4* | / | 0.2 | 4.1 | 1.1
COC(=O)[C@]12C[C@H](CC(=O)NCC3CCCCC3)C(=O)N(Cc3ccccc3)C1=C[C@H](C(C)(C)C)O[C@@H]2C | / | 19.6* | / | 24.1* | 2.9 | 1.8
Cc1ccc(C)c(NC(=O)CN(C)C(=O)c2cccc(Oc3ccccc3)c2)c1 | 12.3 | -2.4 | i | -0.1 | / | /
CN(C)c1ccc(O)c2c1CC1CC3[C@@H](N(C)C)C(=O)C(C(N)=O)=C(O)[C@]3(O)C(=O)C1=C2O (some centres undefined) | 16.7 | 35.5* | i | 80.2* | 36.1* | 14.9*
O=C(CN1CCCCCC1)Nc1cccc([N+](=O)[O-])c1 | 0.3 | -3.5 | i | 0.2 | / | /
CCOc1ccc(CCNC(=O)COC(=O)c2cccc(S(=O)(=O)N(C)C)c2)cc1OCC | / | 1.6 | i | 2.7 | / | /
Cc1ccc(NC(=O)CN(C)CC(=O)Nc2c(C)cccc2C)c(Br)c1 | -8.8 | 37.7* | i | -2.4 | -0.4 | 4.7
Cc1ccc(/C(O)=C2\C(=O)C(=O)N(C)C2c2ccccc2[N+](=O)[O-])cc1 (centres undefined) | -15.0 | 0.3 | i | -3.3 | / | /
SMILES | UBC13 polyUb | MBD2 inh | Neddyl block | UHRF1 MBD2 ctr | UHRF1 DNA bind | MBD2 DBD conf
CCOC(=O)CSc1nc(C(C)C)nc2sc(C)c(C)c12 | 2.5 | 45.5* | i | 1.9 | 2.5 | 3.6
COc1ccc(NC(=O)c2cccs2)cc1C(=O)N1CCN(c2ccccc2)CC1 | 5.6 | 24.1* | i | 0.8 | 9.5 | 2.3
O=C(NCCO)C1(C(=O)C2CC2)CC(c2ccccn2)=NO1 (centres undefined) | / | 4.4 | / | 2.1 | / | /
CCOc1ccccc1NC=C1C(=O)OC(C)(C)OC1=O | 4.4 | 13.4* | i | 3.1 | 6.2 | 2.8
c1ccc2c(c1)C1=NCCN1c1ccccc1-2 | / | 25.9* | / | -11.9 | -0.6 | 38.7*
O=c1[nH]cc(N=Cc2cc([N+](=O)[O-])ccc2O)c(=O)[nH]1 | -20.9 | / | / | / | / | /
C#CCOCCOCCOCCNc1nc(N2CCN(C(=O)[C@H]([C@@H](C)O)n3cc(CCCCN)nn3)CC2)nc(N2CCN(C(=O)[C@H](CCCCN)n3cc(CCCC)nn3)CC2)n1 | 31.6 | 7.2 | i | 10.8 | / | /
Cc1ccc2sc(N(CCCN(C)C)C(=O)c3ccc(S(=O)(=O)N(C)Cc4ccccc4)cc3)nc2c1C | 38.9 | 56.5* | i | -0.2 | 3.5 | 1.0
CCc1cc(/C(Cc2csc(C)n2)=N/O)c(O)cc1O | 16.1 | 13.8* | i | 14.3 | 7.7 | 1.2
COC(=O)CNC(=O)CN1c2cccc3cccc(c23)S1(=O)=O | 2.6 | 6.9 | / | 0.0 | / | /
CC12CC3CC(C)(C1)CC(C(=O)NC1=NCCS1)(C3)C2 | 21.4 | 3.2 | i | -1.3 | / | /
CCc1ccc(NC(=O)CCCN2C(=S)NC(C)(C)CC2C)cc1 (centres undefined) | 1.7 | 19.5* | i | 1.7 | 2.6 | 2.9
C=CCOc1ccc(/C=C2\SC(=S)N(NS(=O)(=O)c3ccc(C)cc3)C2=O)cc1 | -11.6 | 13.5* | i | 23.4* | 3.2 | 2.0
COc1ccc(NC(=O)N(C)C[C@@H]2OCc3cn(nn3)CCCC(=O)N([C@H](C)CO)C[C@H]2C)cc1 | / | 16.9* | i | 5.7 | 8.8 | 3.8
COc1ccc(NC(=O)C2CCC(N3C(=O)C4CCCCC4C3=O)CC2)cc1 (centres undefined) | -1.4 | 3.2 | i | -2.0 | / | /
Cc1ccccc1SC1CCN(C(=O)C2CCC(=O)N(C3CC3)C2)CC1 (centres undefined) | 6.9 | -7.8 | i | -2.8 | / | /
COc1ccc(C(=O)Nc2cc3c(cc2Cl)OCCCO3)cc1 | -3.6 | 1.4 | i | 0.5 | / | /
COC(=O)[C@]12C[C@H](CC(=O)NCCCN3CCCC3=O)C(=O)N(Cc3ccc(Cl)cc3Cl)C1=C[C@H](C1CCCC1)O[C@@H]2C | / | 14.9* | / | 0.3 | 12.5 | 3.1
C[C@H](O)[C@H](O)[C@H]1CNc2nc(N)[nH]c(=O)c2N1 | 9.4 | -6.1 | / | -2.2 | / | /
Cc1cc(C)c(C#N)c(SCC(=O)Nc2ccc(S(=O)(=O)Nc3ncccn3)cc2)n1 | -1.7 | 18.0* | i | 0.6 | 11.8 | 3.1

Compound activity as filed in PubChem.
